Reference: PubChem BioAssay (NCATS)
Where “and” joins values, the source holds several entries; their conditions need not be identical. Identical values can stand only once. Records with an inconclusive call do not appear. Calls of active or inactive are those of the source. The call rests on the fitted dose curve; in most records, active means well fitted inhibition curve with a large enough effect; inconclusive means small, poorly fitted or top-dose-only effect; inactive means flat fitted curve, though single readings scatter.
On the % scale 0 is the no-effect control and ±100 the full control effect; potency means the concentration at half of the fitted maximal effect.

What follows are compounds tested on CRL-7250 (assay: Cytotoxic Profiling of Annotated Libraries Using Quantitative High-Throughput Screening (AID 1296008; further: nearly all actives have a fitted effect of over 60% in size)). Conditions: Five cell lines viability, CellTiter-Glo ATP luminescence, 48-72 h; max response: stronger effect = lower value.
In short: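 Cytotoxicity was measured as CellTiter-Glo ATP luminescence, read after 10 min at room temperature. Compound treatment of the cells lasted 48 or 72 hr at 37 degrees Celsius in a qHTS format.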
With `CCCCCC[C@H]1C(=O)O[C@H](C)[C@H](NC(=O)c2cccc(NC=O)c2O)C(=O)O[C@@H](C)[C@@H]1OC(=O)CC(C)C` the Potency was 1480 nM (active). `CC(C)(O)C=CC(=O)[C@](C)(O)[C@H]1[C@H](O)C[C@]2(C)[C@@H]3CC=C4[C@@H](C=C(O)C(=O)C4(C)C)[C@]3(C)C(=O)C[C@@]12C` was tested, and the Potency was 418 nM (active). With `O=S(=O)(CC1CS1)c1ccc(Oc2ccccc2)cc1` (configuration not stated) the max response was -6.75% (inactive). With `c1ccc2c(CN3CCNCC3)cccc2c1` the max response was -5.13% (inactive). With `CC(Cc1ccc(O)cc1)NCC(O)c1cc(O)cc(O)c1` (configuration not stated) the max response was 3.52% (inactive). With `O=c1[nH]c2ccc(Cl)cc2c(N[C@@H]2CN3CCC2CC3)c1-c1nc2ccccc2[nH]1` the Potency was 2.35 µM (active) and 6.51 µM (active). For `CC(C)(C)C(O)C(Oc1ccc(Cl)cc1)n1cncn1` (configuration not stated), the outcome was “inactive”. With `O=[N+]([O-])c1ncc[nH]1` the max response was -4.09% (inactive). In the case of `COCC1(CO)C(=O)C2CCN1CC2` (configuration not stated), the max response is reported as -4.01% (inactive). `C[C@](O)(COc1ccc(C#N)cc1)C(=O)Nc1ccc(C#N)c(C(F)(F)F)c1` was tested, and the max response was -6.61% (inactive). `CN[C@@H]1Cc2cccc3[nH]c(=O)n(c23)C1` was tested, and the max response was -16.3% (inactive). For `COc1ccc2c(c1)CN(C)CC2c1ccc(Cl)c(Cl)c1` (configuration not stated), the outcome was “inactive”. With `Clc1ccccc1C(c1ccccc1)(c1ccccc1)n1cccn1` the outcome was “inactive”. `O=C1C=CC[C@@H]2[C@H]3CCCN4CCC[C@@H](CN12)[C@@H]34` was tested, and the max response was -6.72% (inactive) and -5.8% (inactive). `CCOCCOC(C)=O` was tested, and the max response was -13% (inactive). With `Cc1c(C(=O)Nc2cccc(C(F)(F)F)c2)cc(-c2ccccc2)n1CCCN1CCOCC1` the max response was -26% (inactive) and -3.59% (inactive). With `CCCN1CCO[C@@H]2c3cc(O)ccc3OC[C@@H]21` the max response was -5.49% (inactive). `CC(C)(O)C(=O)Nc1ccc([N+](=O)[O-])c(C(F)(F)F)c1` was tested, and the max response was -26.4% (inactive). For `O=c1[nH]c2ccccc2n1C1CCN(Cc2ccc(-c3[nH]c4cc5ncnc5cc4nc3-c3ccccc3)cc2)CC1`, the outcome was “inactive”. With `C[C@]12CC[C@H]3[C@@H](CCC4=CC(=O)CC[C@@]43C)[C@H]1CC[C@H]2OC(=O)CCC1CCCC1` the max response was 2.84% (inactive). In the case of `O=C(N[C@@H](COc1ccc2[nH]c(=O)[nH]c2c1)c1ccccc1)c1cccn(Cc2ccc(F)c(F)c2)c1=O`, the max response is reported as -47.2% (inactive). With `CC=C(C)C(=O)O[C@H]1C(C)=C2[C@@H]3OC(=O)[C@@](C)(O)[C@@]3(O)[C@@H](OC(=O)CCC)C[C@](C)(OC(C)=O)[C@@H]2[C@@H]1OC(=O)CCCCCCC` the Potency was 148 nM (active). In the case of `C=C1C[C@H]2[C@H]3CCC(=O)[C@@]3(C)CC[C@@H]2[C@@]2(C)C=CC(=O)C=C12`, the max response is reported as -22.6% (inactive). In the case of `O=C(O)COc1nc(Cl)c(Cl)cc1Cl`, the max response is reported as -6.6% (inactive). With `O=[N+]([O-])c1c(Cl)c(Cl)cc(Cl)c1Cl` the max response was -4.27% (inactive). In the case of `CCCCOC(=O)c1ccccc1C(=O)OCc1ccccc1`, the max response is reported as -23.3% (inactive). With `O=C(O)c1cc(Oc2ccc(C(F)(F)F)cc2Cl)ccc1[N+](=O)[O-]` the max response was -0.373% (inactive). In the case of `COc1ccc(C(=O)c2c(C)n(CCN3CCOCC3)c3cc(I)ccc23)cc1`, the max response is reported as 4.04% (inactive). `Nc1ccc(Cl)cc1` was tested, and the max response was -5.83% (inactive). `CN1CCN(c2ccc([N+](=O)[O-])c3no[n+]([O-])c23)CC1` was tested, and the max response was 3.76% (inactive) and -14.8% (inactive). `C=CC(=O)NCNC(=O)C=C` was tested, and the max response was -10.1% (inactive). `O=C(Nc1ccccc1-c1ccc(Cl)cc1)c1cccnc1Cl` was tested, and the max response was -3.67% (inactive).
